# Source: the supplement of paper PMC4206467
# Test system: Perkinsus marinus PRA240
# Assay: ATP content (proliferation) relative to DMSO control; higher = more parasite growth (less inhibition)
# Settings: 20 µM; 4 days
# Experimental: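 Perkinsus marinus PRA240 trophozoites (2-5x10^6 cells/ml, 100 µl, 96-well) were exposed once to MMV Malaria Box compounds at 20 µM (0.1% DMSO) in triplicate. ATP content (ATPlite bioluminescence) was read at day 4 post-exposure and normalised to DMSO + cells control wells (100% activity). Compounds were identified by joining plate and well to the Malaria Box list.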
row,Compound,ATP content [%]
1,Oc1ccc2ccccc2c1CNc1nc2ccccc2[nH]1,65.9
2,COc1cccc(C2(C)Nc3ccccc3-c3nc4ccccc4n32)c1 (configuration not stated),144
3,Nc1ccc(-c2nc3cc(Cc4ccc5[nH]c(-c6ccc(N)cc6)nc5c4)ccc3[nH]2)cc1,135
4,O=C(Nc1ccc(C23CC4CC(CC(c5ccccc5)(C4)C2)C3)cc1)c1cccs1,68.7
5,Cc1ccc(C)c(Cn2c(N3CCC(C(=O)NCc4cccs4)CC3)nc3ccccc32)c1,154
6,FC(F)(F)c1ccc(Nc2nnnc3ccccc23)cc1,44
7,N=c1n(CCN2CCCCC2)c2ccccc2n1CC(=O)c1ccc(Cl)c(Cl)c1,111
8,OC(Cn1nnc2ccccc21)Cn1c2ccc(Br)cc2c2cc(Br)ccc21 (configuration not stated),135
9,Clc1ccc2[nH]c3c(NCCCN4CCOCC4)ncnc3c2c1,163
10,CCCCc1c(C)nc2c(OC)cccc2c1O,37.3
11,CCN(CC)c1ccc(NC(=O)c2cccs2)cc1,64
12,CN1c2ccccc2N(C)C1c1ccc2c(c1)OCO2,87.3
13,CCC(=O)Nc1nnc(Cc2ccc(OC)c(OC)c2)s1,103
14,COc1cc(OC)cc(N2C(=O)N(Cc3ccc(C(C)(C)C)cc3)c3ccccc3S2(=O)=O)c1,130
15,CCOc1ccc2nc(C)cc(Nc3ccc(N(C)C)cc3)c2c1,86.6
16,COc1cccc(C(=O)NC(c2ccc(C)cc2)c2cc(Cl)c3cccnc3c2O)c1 (configuration not stated),39.5
17,COc1ccc2nc(N)nc(C)c2c1,88
18,COc1cc2cc(C(=O)Nc3ccccc3)c(N)nc2cc1OC,44.3
19,COc1ccc(C)c2sc(N(Cc3cccnc3)C(=O)c3ccc(C#N)cc3)nc12,87.4

row,Compound,ATP content [%]
1,Nc1ccc(-c2nc3cc(Oc4ccc(Oc5ccc6[nH]c(-c7ccc(N)cc7)nc6c5)cc4)ccc3[nH]2)cc1,74.1
2,COc1ccc(CNC(=O)c2cc3c(=O)n4ccccc4nc3n(CCc3ccccc3)c2=N)cc1,107
3,COc1ccc(CCNC(=O)c2cc(S(=O)(=O)N3CC(C)CC(C)C3)ccc2Sc2ccc(F)cc2)cc1OC (configuration not stated),160
4,N=c1c2ccccc2nnn1-c1cccc(C(F)(F)F)c1,67.7
5,CCCCOC(=O)c1ccc(Nc2cc(C)nc3ccc(OC)cc23)cc1,93.9
6,O=C(Nc1ccccc1O)c1ccc(Oc2cccc(C(=O)Nc3ccccc3O)c2)cc1,30.4
7,COC(=O)c1ccc(C2C3=C(O)CC(c4ccc(F)cc4)CC3=Nc3ccccc3N2C(=O)c2ccccc2)cc1 (configuration not stated),105
8,CCCn1c(=N)c(C(=O)NC2CCCCC2)cc2c(=O)n3cccc(C)c3nc21,64.4
9,COCCN(C(=O)Cc1cccs1)C(C(=O)NCc1ccc(OC)cc1)c1ccc(C(C)C)cc1 (configuration not stated),37.2
10,COCCn1c(C)nc2ccccc2c1=O,130
11,COc1cccc(O)c1CN1CCC2(CCCN(Cc3ccc(F)cc3)C2)C1 (configuration not stated),70.7
12,O=C1C2=C(Nc3ccccc3SC2c2ccccc2)c2ccccc21 (configuration not stated),17.1
13,CCOC(=O)C1=C(C)N=c2sc(=Cc3ccccc3O)c(=O)n2C1c1ccc(OC)c2ccccc12 (configuration not stated),196
14,CN(C)c1ccc(-c2nc3cc(N)ccc3[nH]2)cc1,0.856
15,Oc1c2c(nc3ccccc13)CCCC2,42.5
16,Cc1cc(C)c2nc(N3CCC(C(=O)NCCCN4CCC(N5CCCCC5)CC4)CC3)sc2c1,135
17,Cc1cc(Nc2ccc(OCc3ccccc3)cc2)nc2cc(O)ccc12,4.92
18,O=C(NCCCN1CCC(N2CCCCC2)CC1)C1=Cc2cc(Br)ccc2OC1,224
